PubChem BioAssay AID1159580 (chemical genetic matrix, 2015)
The campaign covered roughly 5,500 compounds. About 2,000 (36%) were called active. Another 18% or so got no clear call; they are omitted. No stated cut-off is given here; in the data, active means normalized growth mostly below about 0.91 (no sharp cut-off); inconclusive means no clear call, values can overlap the other calls; inactive means mostly above about 0.92. This is one part of the list.

Test: chemical genetic growth profiling, strain panel (AID 1159580);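 further: tested at 20 µM; growth read once vehicle control cultures reached saturation at 30 °C; 1 = growth at the plate median or of vehicle wells; lower values mean less growth of the strain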
Conditions: growth OD

Measured: normalized growth

CC(=O)CC(c1ccccc1)c1c(O)c2ccccc2oc1=O (configuration not stated)
inactive: S. cerevisiae deletion strains, locus YJR075W, strain HOC1, hits give low values 0.981 | S. cerevisiae deletion strains, locus YKL009W, strain mrt4, hits give low values 1 | S. cerevisiae deletion strains, locus YKL068W, hits give low values 1 | S. cerevisiae deletion strains, locus YKL085W, strain MDH1 (second series), hits give low values 0.954 | S. cerevisiae deletion strains, locus YKL085W, strain MDH1, hits give low values 0.954 | S. cerevisiae deletion strains, locus YKL160W, strain elf1, hits give low values 1 | S. cerevisiae deletion strains, locus YKL190W, strain CNB1, hits give low values 1.01 | S. cerevisiae deletion strains, locus YKR001C, strain vps1, hits give low values 1.02 | S. cerevisiae deletion strains, locus YKR026C, strain gcn3, hits give low values 0.992 | S. cerevisiae deletion strains, locus YKR091W, strain srl3, hits give low values 0.995 | S. cerevisiae deletion strains, locus YLL001W, strain dnm1, hits give low values 0.993 | S. cerevisiae deletion strains, locus YLL026W, hits give low values 0.988 | S. cerevisiae deletion strains, locus YLL041C, strain sdh2, hits give low values 0.997 | S. cerevisiae deletion strains, locus YLR027C, strain aat2, hits give low values 1 | S. cerevisiae deletion strains, locus YLR039C, strain RIC1, hits give low values 0.986 | S. cerevisiae deletion strains, locus YLR058C, strain SHM2, hits give low values 1.01 | S. cerevisiae deletion strains, locus YLR102C, strain apc9, hits give low values 1.01 | S. cerevisiae deletion strains, locus YLR113W, strain HOG1, hits give low values 0.922 | S. cerevisiae deletion strains, locus YLR221C, strain rsa3, hits give low values 1.01 | S. cerevisiae deletion strains, locus YLR258W, strain gsy2, hits give low values 1 | S. cerevisiae deletion strains, locus YLR262C, strain YPT6 (second series), hits give low values 0.881 | S. cerevisiae deletion strains, locus YLR262C, strain YPT6, hits give low values 0.99 | S. cerevisiae deletion strains, locus YLR268W, strain sec22, hits give low values 1.03 | S. cerevisiae deletion strains, locus YLR320W, strain mms22, hits give low values 1.01 | S. cerevisiae deletion strains, locus YLR330W, strain CHS5, hits give low values 1 | S. cerevisiae deletion strains, locus YLR342W, strain FKS1 (second series), hits give low values 1.02 | S. cerevisiae deletion strains, locus YLR342W, strain FKS1, hits give low values 0.995 | S. cerevisiae deletion strains, locus YLR357W, strain rsc2, hits give low values 1.03 | S. cerevisiae deletion strains, locus YLR370C, strain arc18, hits give low values 0.993 | S. cerevisiae deletion strains, locus YLR371W, strain rom2, hits give low values 1.02 | S. cerevisiae deletion strains, locus YLR384C, strain iki3, hits give low values 0.986 | S. cerevisiae deletion strains, locus YLR418C, strain cdc73, hits give low values 1.06 | S. cerevisiae deletion strains, locus YML016C, strain PPZ1, hits give low values 1.01 | S. cerevisiae deletion strains, locus YML032C, strain rad52, hits give low values 1.03 | S. cerevisiae deletion strains, locus YML120C, strain ndi1, hits give low values 1 | S. cerevisiae deletion strains, locus YML124C, strain tub3, hits give low values 1.01 | S. cerevisiae deletion strains, locus YMR058W, strain fet3, hits give low values 1.01 | S. cerevisiae deletion strains, locus YMR078C, strain ctf18, hits give low values 1.02 | S. cerevisiae deletion strains, locus YMR125W, strain sto1, hits give low values 1.01 | S. cerevisiae deletion strains, locus YMR129W, hits give low values 1 | S. cerevisiae deletion strains, locus YMR205C, strain PFK2, hits give low values 1.01 | S. cerevisiae deletion strains, locus YMR223W, strain ubp8, hits give low values 1.01 | S. cerevisiae deletion strains, locus YMR231W, strain pep5, hits give low values 1 | S. cerevisiae deletion strains, locus YMR263W, strain SAP30, hits give low values 1.01 | S. cerevisiae deletion strains, locus YMR307W, strain GAS1, hits give low values 1.05 | S. cerevisiae deletion strains, locus YNL067W, strain RPL9B, hits give low values 1.01 | S. cerevisiae deletion strains, locus YNL071W, strain lat1, hits give low values 1 | S. cerevisiae deletion strains, locus YNL128W, strain TEP1, hits give low values 1.03 | S. cerevisiae deletion strains, locus YNL153C, strain GIM3, hits give low values 1 | S. cerevisiae deletion strains, locus YNL183C, strain NPR1, hits give low values 0.942 | S. cerevisiae deletion strains, locus YNL209W, strain ssb2, hits give low values 0.998 | S. cerevisiae deletion strains, locus YNL233W, strain BNI4, hits give low values 1.01 | S. cerevisiae deletion strains, locus YNL248C, strain rpa49, hits give low values 1.01 | S. cerevisiae deletion strains, locus YNL250W, strain rad50, hits give low values 1.05 | S. cerevisiae deletion strains, locus YNL271C, strain bni1, hits give low values 1.01 | S. cerevisiae deletion strains, locus YNL298W, strain CLA4, hits give low values 1.03 | S. cerevisiae deletion strains, locus YNL307C, strain MCK1, hits give low values 1.06 | S. cerevisiae deletion strains, locus YNL322C, strain KRE1 (second series), hits give low values 0.989 | S. cerevisiae deletion strains, locus YNL322C, strain KRE1, hits give low values 1.02 | S. cerevisiae deletion strains, locus YNR049C, strain mso1, hits give low values 0.995 | S. cerevisiae deletion strains, locus YNR052C, strain pop2, hits give low values 1.03 | S. cerevisiae deletion strains, locus YOL006C, strain TOP1, hits give low values 1 | S. cerevisiae deletion strains, locus YOL012C, strain htz1 1.19 | S. cerevisiae deletion strains, locus YOL147C, strain pex11, hits give low values 1.01 | S. cerevisiae deletion strains, locus YOR001W, strain rrp6, hits give low values 1.02 | S. cerevisiae deletion strains, locus YOR061W, strain CKA2, hits give low values 1.01 | S. cerevisiae deletion strains, locus YOR069W, strain VPS5, hits give low values 1 | S. cerevisiae deletion strains, locus YOR070C, strain gyp1, hits give low values 0.996 | S. cerevisiae deletion strains, locus YOR080W, strain dia2, hits give low values 1 | S. cerevisiae deletion strains, locus YOR083W, strain WHI5, hits give low values 1.01 | S. cerevisiae deletion strains, locus YOR106W, strain vam3, hits give low values 0.992 | S. cerevisiae deletion strains, locus YOR136W, strain idh2, hits give low values 1.03 | S. cerevisiae deletion strains, locus YOR144C, strain elg1, hits give low values 1.01 | S. cerevisiae deletion strains, locus YOR184W, strain ser1, hits give low values 1.04 | S. cerevisiae deletion strains, locus YOR231W, strain MKK1, hits give low values 0.983 | S. cerevisiae deletion strains, locus YOR265W, strain rbl2, hits give low values 0.984 | S. cerevisiae deletion strains, locus YOR270C, strain vph1, hits give low values 1.02 | S. cerevisiae deletion strains, locus YOR290C, strain snf2, hits give low values 1.01 | S. cerevisiae deletion strains, locus YOR316C, strain cot1, hits give low values 1.01 | S. cerevisiae deletion strains, locus YPL051W, strain arl3, hits give low values 0.994 | S. cerevisiae deletion strains, locus YPL055C, strain LGE1, hits give low values 1.05 | S. cerevisiae deletion strains, locus YPL078C, strain atp4, hits give low values 1.02 | S. cerevisiae deletion strains, locus YPL106C, strain sse1, hits give low values 1.02 | S. cerevisiae deletion strains, locus YPL240C, strain hsp82, hits give low values 1 | S. cerevisiae deletion strains, locus YPL241C, strain CIN2, hits give low values 1.01 | S. cerevisiae deletion strains, locus YPL256C, strain CLN2, hits give low values 0.955 | S. cerevisiae deletion strains, locus YPR119W, strain clb2, hits give low values 1.01 | S. cerevisiae deletion strains, locus YPR141C, strain kar3, hits give low values 1.01 | S. cerevisiae deletion strains, locus YPR163C, strain tif3, hits give low values 1.02 | S. cerevisiae deletion strains, locus YPR167C, strain met16, hits give low values 1.01 | S. cerevisiae deletion strains, strain wtn01, hits give low values 1 | S. cerevisiae strains, strain wild type, hits give low values 1.02
